# nsP2pro primary = CHIKV nsP2 protease inhibition, primary qHTS | Q8JUX6 | FRET peptide cleavage, nsP2pro, fluorescence 1 h | Potency, µM (doses to about 24.9 µM), without a hit: at the highest dose activity change, negative = inhibition, actives largely listed as inhibitors | hit rate 1.1% among 31,000; note: nearly all actives have a fitted effect of over 60% in size
#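 FRET cleavage of 2.5 uM peptide 2 by 150 nM CHIKV protease domain at pH 8.0 (Tris, Tween 20). Compounds at 7 concentrations (up to 25 uM) preincubated 15 min. Fluorescence read after 1 h at room temperature.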
# nsP2 cell sec = cell-based CHIKV nsP2 protease inhibition, secondary. cell-based CHIKV nsP2 protease reporter assay. shares compounds with nsP2pro primary. Potency, µM (highest dose often 51.1 µM), for the others: at the top dose activity change, negative = inhibition, hits mostly inhibitors. hit rate 10% among 450; note: nearly all actives have a fitted effect of over 70% in size
# CHIKV NSP2 FL = inhibits full-length CHIKV NSP2 enzyme | shares compounds with nsP2pro primary | Full-length CHIKV NSP2 protease enzymatic counterscreen | Potency, µM (highest dose often 50.7 µM), for inactives: at the highest dose activity change, negative = inhibition, actives largely listed as inhibitors | hit rate 39% among 410; note: nearly all actives have a fitted effect of over 65% in size
# Furin counterscr = human furin inhibition, counterscreen for nsP2pro inhibitors; shares compounds with nsP2pro primary; Recombinant human furin enzymatic counterscreen, fluorogenic substrate; Potency, µM (doses to about 50.6 µM), for inactives: at the top dose activity change, negative = inhibition, most hits filed as inhibitors; hit rate 6% among 410; AID 1964102
# nsP2 NS23 pep = nsP2pro inhibition on native NS2/3 peptide substrate; shares compounds with nsP2pro primary; Purified CHIKV nsP2 protease, endogenous NS2/3 peptide cleavage; Potency, µM (top dose mostly 51 µM), inactives show at the top dose activity change, negative = inhibition, most hits filed as inhibitors; hit rate 34% among 410; AID 1964103; note: nearly all actives have a fitted effect of over 55% in size
# Papain counter = inhibits papain in a CHIKV nsP2 protease selectivity counterscreen; shares compounds with nsP2pro primary; purified papain protease activity, enzymatic inhibition; Potency, µM (doses to about 51 µM), inactives show at the highest dose activity change, negative = inhibition, hits mostly inhibitors; hit rate 5% among 410; AID 1964104
# Target sequence (P00784 whole entry, looked up): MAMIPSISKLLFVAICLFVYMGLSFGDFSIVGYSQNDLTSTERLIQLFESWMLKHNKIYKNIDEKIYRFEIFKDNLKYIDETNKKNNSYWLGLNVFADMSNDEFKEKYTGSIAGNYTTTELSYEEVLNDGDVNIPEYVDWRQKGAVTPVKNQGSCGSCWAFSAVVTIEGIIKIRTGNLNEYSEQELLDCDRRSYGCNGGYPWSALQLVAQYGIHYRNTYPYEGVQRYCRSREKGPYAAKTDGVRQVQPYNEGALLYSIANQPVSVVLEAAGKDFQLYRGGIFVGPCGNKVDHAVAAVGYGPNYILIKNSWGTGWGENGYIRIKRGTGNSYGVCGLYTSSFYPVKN
# nsP2pro confirm = CHIKV nsP2 protease inhibition, confirmatory qHTS. shares compounds with nsP2pro primary. CHIKV nsP2 protease enzymatic activity, qHTS. Potency, µM (doses to about 25.5 µM), without a hit: at the highest dose activity change, negative = inhibition, most hits filed as inhibitors. hit rate 43% among 410. AID 1964105; note: nearly all actives have a fitted effect of over 75% in size
# HCV NS3 counter = inhibits HCV NS3/4A protease in an nsP2pro selectivity counterscreen. HCV NS3/4A protease biochemical counterscreen. hit rate 20% among 410. AID 1964106. Potency, µM (highest dose often 50.9 µM), usual class: inhibitors. shares compounds with nsP2pro primary; note: nearly all actives have a fitted effect of over 55% in size
# An asterisk follows results filed as active; i = inactive; ? = inconclusive; . = no result shown; [ ] = another dose, or the depositor's remark. The sample as a whole holds a higher share of hits than the screen did. Calls come from the whole dose curve. % is set by controls: 0 for no effect and ±100 for the full control effect; potency is the fitted concentration of half-maximal effect.
SMILES,nsP2pro primary,others
Cc1ccnc(N(C)C(=S)N2CCN(c3cccc(C(F)(F)F)c3)CC2)c1,-3.1%,
O=C1CC(c2c(F)cccc2Cl)c2c(ccc3ccccc23)N1 (stereo not drawn),-15.1%,
COc1ccccc1C(=O)Nc1ccc(NC(=O)c2cccs2)cc1,-7.5%,
NS(=O)(=O)c1ccc(NC(=O)Nc2ccc(F)cc2)cc1,7.4%,
O=c1cc(-c2ccc(O)c(O)c2)oc2c([C@@H]3O[C@H](CO)[C@@H](O)[C@H](O)[C@H]3O)c(O)cc(O)c12,-2.9%,
CC(C)(C)OC(=O)N1CCN(c2ccc(NCc3cncc(-c4ccc(C#N)cc4)c3)cc2)CC1,i,
CN(C)CCC(=O)N1Cc2ccccc2CC2(CCCN2Cc2cccnc2)C1 (stereo not drawn),-3.8%,
CCCS(=O)(=O)Nc1ccc2n(c1=O)C[C@H]1C[C@@H]2CN(C(=O)c2ccc(-c3ccccc3)cc2)C1,?,nsP2 cell sec=-1.8%;CHIKV NSP2 FL=?;Furin counterscr=-8.1%;nsP2 NS23 pep=?;Papain counter=-7.9%;nsP2pro confirm=-3.5%;HCV NS3 counter=?
CC[C@@]1(O)CC2CN(CCc3c([nH]c4ccccc34)[C@](C(=O)OC)(c3cc4c(cc3OC)N(C)C3[C@@](O)(C(N)=O)[C@H](O)[C@]5(CC)C=CCN6CC[C@@]43[C@@H]65)C2)C1 (stereo partly drawn),15.3%,
CCOC(=O)c1ccccc1C(=O)OCC,3.8%,
O=C(Nc1cccc(Cc2ccccc2)c1)c1ccc(-c2cccc([N+](=O)[O-])c2)o1,4.5%,
COc1cc(/C=C/c2cn(-c3ccc(C(=O)O)cc3)nc2/C=C/c2ccc(O)c(OC)c2)ccc1O,211.8%,
COc1cccc(CNc2ccc(S(=O)(=O)Nc3ccc(C4CCNCC4)cc3)cc2)c1O,-3.5%,
O=c1c(NS(=O)(=O)Cc2ccccc2)ccc2n1C[C@H]1C[C@@H]2CN(S(=O)(=O)c2ccccc2)C1,?,nsP2 cell sec=5.6%;CHIKV NSP2 FL=?;Furin counterscr=-4.7%;nsP2 NS23 pep=?;Papain counter=-3.5%;nsP2pro confirm=?;HCV NS3 counter=?
CCOC(=O)c1c(Nc2ccccc2)nnc(-c2ccccc2)c1-c1ccccc1,-16.2%,
O=NCc1ccc([N+](=O)[O-])o1,-22.8%,
COc1ccc(CCNC(=O)C(C)C2CCOCC2)cc1OC (stereo not drawn),-1.1%,
NCCS[As](SCCN)c1ccc(Nc2nc(N)nc(N)n2)cc1,35.5%,
N#Cc1cc(CN2CCCC(C(=O)Nc3cccc(-c4ccc(F)cc4)c3)C2)c[nH]1 (stereo not drawn),3.2%,
O=C1Nc2ccc(Cl)cc2/C1=C\c1cc(Cl)c(O)c(Cl)c1,i,
COc1cc(CCO)ccc1O[C@@H]1O[C@H](CO)[C@@H](O)[C@H](O)[C@H]1O,?,nsP2 cell sec=-6.1%[33.5 µM];CHIKV NSP2 FL=-27.3%[33.5 µM];Furin counterscr=7.6%[33.5 µM];nsP2 NS23 pep=-7.8%[33.5 µM];Papain counter=-7.3%[33.5 µM];nsP2pro confirm=?;HCV NS3 counter=i
N#Cc1ccc(-c2ccc(CNc3ccc(N4CCCCC4)cc3)o2)cc1,3.55µM*,nsP2 cell sec=?;CHIKV NSP2 FL=-60.9%;Furin counterscr=-4.3%;nsP2 NS23 pep=?;Papain counter=-20.9%;nsP2pro confirm=?;HCV NS3 counter=1.83µM*
NC(=O)NCc1cn(C2CCN(C(=O)C3CCCCCC3)CC2)nn1,-5.4%,
CNc1sc(-c2cccc3ccccc23)nc1C(=O)OC,-3.6%,
CCN1C(=O)C2CC3(CCN(C(=O)c4cc(C)n(CCOC)c4C)CC3)CN2C1=O (stereo not drawn),-0.3%,
SMILES,nsP2pro primary,others
CCSc1ncc(Cl)c(C(=O)N(Cc2ccccc2)Cc2ccco2)n1,-16.6%,
COC(=O)[C@H](NC(=O)[C@@H]1C[C@@H](NC(=O)CSC)CCN1S(=O)(=O)c1ccc(OC)cc1)C(C)C,4.9%,
O=C(O)C(=O)Nc1cccc(-c2nn[nH]n2)c1,?,nsP2 cell sec=0.1%;CHIKV NSP2 FL=?;Furin counterscr=-7.0%;nsP2 NS23 pep=?;Papain counter=-6.0%;nsP2pro confirm=10µM*;HCV NS3 counter=?
COc1ccccc1-n1cc(C(=O)N2CCCC2c2nonc2C)cn1 (stereo not drawn),i,
CC(C)=CCCC1(C)C=Cc2c(O)c3c(c(CC=C(C)C)c2O1)OC12C(=CC4CC1C(C)(C)OC2(C/C=C(/C)C(=O)O)C4=O)C3=O (stereo not drawn),?,nsP2 cell sec=?;CHIKV NSP2 FL=-6.2%;Furin counterscr=-13.3%;nsP2 NS23 pep=?;Papain counter=-19.5%;nsP2pro confirm=?;HCV NS3 counter=i
C=C(C(=O)O)C1CC2=C(C)C(=O)CC2C(C)CC1O (stereo not drawn),4.42µM*,nsP2 cell sec=?;CHIKV NSP2 FL=?;Furin counterscr=-4.6%;nsP2 NS23 pep=?;Papain counter=-3.2%;nsP2pro confirm=?;HCV NS3 counter=i
C=C(C)[C@@H]1CC[C@]2(C(=O)O)CC[C@]3(C)[C@H](CC[C@@H]4[C@@]5(C)CC[C@H](OC(=O)CC(C)(C)C(=O)O)C(C)(C)[C@@H]5CC[C@]43C)[C@@H]12,26.1%,
Cc1c(P(=O)(c2ccccc2)c2ccccc2)c2ccccc2n1C,11.2µM*,
COc1cccc(CN2CCC(Oc3ccccc3-c3nc(-c4ccncc4)no3)C2)c1 (stereo not drawn),i,
O=C(NC1CCCCC1)O[C@@H]1CO[C@H]2[C@@H]1OC[C@@H]2NS(=O)(=O)c1ccc(Cl)cc1,-20.9%,
CC[N+]1(C)C2CC(OC(=O)[C@H](CO)c3ccccc3)CC1[C@@H]1O[C@H]21 (stereo partly drawn),7.4%,
COc1ccc(NC(=O)CNS(=O)(=O)c2cccs2)c(OC)c1,-16.4%,
CC1CC(=O)[C@]2(O)C(C(=O)OCCc3ccc(O)c(O)c3)=CO[C@@H](O[C@@H]3O[C@H](CO)[C@@H](O)[C@H](O)[C@H]3O)[C@H]12 (stereo partly drawn),3.83µM*,nsP2 cell sec=-6.4%[17.6 µM];CHIKV NSP2 FL=10.1%[17.3 µM];Furin counterscr=-7.4%[17.3 µM];nsP2 NS23 pep=-14.8%[17.2 µM];Papain counter=-0.7%[17.2 µM];nsP2pro confirm=?;HCV NS3 counter=4µM*
CC(=O)[O][Hg][c]1ccccc1,1.24µM*,nsP2 cell sec=1.26µM*;CHIKV NSP2 FL=1.83µM*;Furin counterscr=1.16µM*;nsP2 NS23 pep=4.61µM*;Papain counter=-6.5%;nsP2pro confirm=0.356µM*;HCV NS3 counter=?
O=C(OCCN(CCO)CCO)c1ccccc1O,-20.2%,
C[C@@H]1O[C@@H](O[C@@H]2/C=C/C=C/C=C\C=C\C[C@H](C)OC(=O)/C=C/[C@H]3O[C@@H]3C[C@H](O)C[C@]3(O)C[C@@H](O)[C@@H](C(=O)O)[C@H](C2)O3)[C@H](O)[C@H](N)[C@@H]1O,-5.8%[10 µM],
N#Cc1ccc(-c2ccc(CNc3ccc(N4CCN5CCCCC5C4)cc3)o2)cc1 (stereo not drawn),-21.3%,
CN(C)C/C=C/C(=O)Nc1cccc(C(=O)Nc2ccc(Nc3nccc(-c4cccnc4)n3)cc2)c1,201.4%,
N#Cc1ccc(-c2ccc(CNc3ccc(C4CCNCC4)cc3)o2)cc1,-8.0%,
C/C(=N\N=C(N)N)c1ccc(NC(=O)Nc2ccc(/C(C)=N/N=C(N)N)cc2)cc1,8.81µM*,nsP2 cell sec=5.8%;CHIKV NSP2 FL=16.3µM*;Furin counterscr=16.3µM*;nsP2 NS23 pep=29.1µM*;Papain counter=?;nsP2pro confirm=8.96µM*;HCV NS3 counter=18.3µM*
CC(=O)NCC(=O)N1[C@@H]2CC[C@H]1c1ccc(Nc3ncc(C(F)(F)F)c(NC4CCC4)n3)cc12,.,nsP2 cell sec=-30.8%;CHIKV NSP2 FL=?;Furin counterscr=-8.2%;nsP2 NS23 pep=-13.2%;Papain counter=?;nsP2pro confirm=?;HCV NS3 counter=i
